Measurements from PubChem BioAssay.

Biological target: E3 ubiquitin-protein ligase XIAP (Homo sapiens) (UniProt P98170)
Assay: XIAP binders, primary screen, biophysical, small-molecule microarray, fluorescence 635 nm (AID 1181);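 also: score merges 667 nm emission and signal to noise over triplicate slides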
Conditions: small-molecule microarray binding, higher = more signal

E3 ubiquitin-protein ligase XIAP (Homo sapiens), sequence (P98170 whole entry, looked up): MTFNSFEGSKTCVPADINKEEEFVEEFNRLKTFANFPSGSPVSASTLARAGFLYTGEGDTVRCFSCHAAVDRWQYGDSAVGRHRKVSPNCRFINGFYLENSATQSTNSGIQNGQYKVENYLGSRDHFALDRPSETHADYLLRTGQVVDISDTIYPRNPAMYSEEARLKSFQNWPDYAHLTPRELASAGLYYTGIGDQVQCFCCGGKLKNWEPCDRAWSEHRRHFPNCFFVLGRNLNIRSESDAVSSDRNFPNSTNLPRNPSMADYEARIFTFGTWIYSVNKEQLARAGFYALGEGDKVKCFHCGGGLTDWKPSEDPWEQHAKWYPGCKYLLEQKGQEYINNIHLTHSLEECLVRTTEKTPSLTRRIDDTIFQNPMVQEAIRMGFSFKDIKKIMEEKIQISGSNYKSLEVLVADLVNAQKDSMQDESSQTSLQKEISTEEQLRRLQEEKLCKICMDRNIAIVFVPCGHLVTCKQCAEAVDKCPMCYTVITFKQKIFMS

Row | Compound | composite z-score
1 | C=CCNC(=O)[C@@H]1[C@H]2C(=O)O[C@H](c3ccccc3)[C@H](c3ccccc3)N2[C@H](c2ccc(OCCO)cc2)[C@@]12C(=O)Nc1ccc(C#CC3=CCCCC3)cc12 | -0.178
2 | O=C/C=C/c1ccc(-c2ccccc2)cc1 | 0.0097
3 | CCCCCCc1nc(Cc2cc(OC)c(OC)c(OC)c2)c(C)c2c1[Si](C(C)C)(C(C)C)OC2 | 0.146
4 | [N-]=[N+]=Nc1ccccc1C[C@]1(C(=O)N2CCCCC2)N=C(c2ccc(OCCCO)cc2)O[C@H]1c1ccccc1 | -0.102
5 | COc1ccc(C(O)C2C=CC3C(=O)N(C)C(=O)C3N2Nc2ccccc2)cc1 (stereo not given) | 0.032
6 | COc1ccc(C(=O)Nc2ccc(CN3C(=O)[C@]4(O[C@H](CC(=O)N(CCO)Cc5ccccc5)[C@@H]([Si](C)(C)c5ccc(OC)cc5)[C@@H]4C)c4ccccc43)cc2)cc1 | -0.209
7 | C=C(COC)C(=O)CC[C@@H](OC(=O)c1ccccc1-c1ccccc1C(=O)O)c1ccccc1OCCO | 0.261
8 | C=C1C(=O)C=C2CN(C(=O)c3ccccc3)[C@@](Cc3ccc(F)cc3)(C(=O)OC)[C@@H]12 | 0.154
9 | C=CCOC(=O)[C@@H]1[C@H]2C(=O)O[C@H](c3ccccc3)[C@H](c3ccccc3)N2[C@H](c2ccc(OCCOC(=O)[C@H]3C[C@H]4C(=O)N[C@@H](CCCCN(C)C)C(=O)N4[C@H]3c3cccc(OCCO)c3)cc2)[C@@]12C(=O)Nc1ccccc12 | -0.0102
10 | COCCCNC(=O)[C@@]1(Cc2ccccc2I)c2ccccc2C(=O)N(Cc2ccccc2OC)[C@H]1c1ccc(CO)cc1 | 0.0506
11 | COCCCNC(=O)[C@@]1(Cc2ccccc2I)c2ccccc2C(=O)N(C2CCCCC2)[C@H]1c1ccc(CO)cc1 | -0.0343
12 | O=C1C2C=CC(C(O)C3CCCCC3)N(Nc3ccccc3F)C2C(=O)N1c1ccccc1 (stereo not given) | -0.235
13 | COC(=O)C1(CC(C)C)C=C2C(=C(C)C(=O)C2C)CN1 (stereo not given) | 0.0408
14 | CCOC(=O)C=C1C[C@@H](c2cccc([N+](=O)[O-])c2)O[C@@H](c2cccc([N+](=O)[O-])c2)O1 | 0.127
15 | CC(C)Cc1ccc(CN2CC[C@@H](NC(=O)c3ccccc3)C2)cc1 | -0.135
16 | COc1ccc(CCNC(=O)[C@@]2(c3ccc([N+](=O)[O-])cc3)CC(=O)N(C3CCCCC3)[C@@H]2c2ccc(CO)cc2I)cc1 | -0.16
17 | COC(=O)[C@]1(Cc2ccccc2N=[N+]=[N-])N=C(c2ccc(OCCCO)cc2)O[C@@H]1c1ccccc1CN=[N+]=[N-] | -0.0277
18 | C=C(C(=O)CC[C@@H](OC(=O)c1ccccc1-c1ccccc1C(=O)O)c1ccc(OCCO)cc1)C(C)C | -0.101
19 | CC(C)[Si]1(C(C)C)OCc2cc(-c3ccc(-c4ccc(Cl)c(Cl)c4)o3)nc(-c3ccc(Oc4ccccc4)cc3)c21 | 0.114
20 | O=C1C2C=CC(C(O)c3ccccn3)N(Nc3ccc([N+](=O)[O-])cc3)C2C(=O)N1c1ccccc1 (stereo not given) | 0.359
21 | O=C1OC[C@@H](c2ccccc2)n2cc(/C=C/c3ccccc3)cc21 | -0.286
22 | CC[C@@H](O[Si](C#C[Si](C(C)C)(C(C)C)C(C)C)(C(C)C)C(C)C)c1cn([C@H](C)c2ccccc2)nn1 | -0.209
23 | O=C1OCCC/C=C\[C@H]2OC34C=CCN(Cc5ccccc5)C(=O)[C@H]3N(CCO)C(=O)[C@@H]4C12 (stereo not given in full) | 0.0015
24 | COc1ccc(C(=O)Nc2cccc(CN3C(=O)[C@]4(O[C@H](CC(=O)N(CCO)Cc5ccccc5)[C@@H]([Si](C)(C)c5ccc(OC)cc5)[C@@H]4C)c4ccccc43)c2)cc1 | 1.38
25 | COC(=O)[C@@]1(Cc2ccc(F)cc2)[C@H]2c3cc(C(=O)N4CCCC4)n(CCc4c[nH]c5cc(F)ccc45)c3C[C@H]2CN1C(=O)c1ccccc1 | 0.0535
